# Inconclusive results are not listed. Calls of active or inactive are those of the source. Calls follow the shape of the dose curve; as a rule, active = well fitted activation curve with a large enough effect; inconclusive = small, poorly fitted or top-dose-only effect; inactive = flat fitted curve, though single readings scatter.
# Experiment: qHTS for Inhibitors of Cell Surface uPA Generation: FP59 Counterscreen for Cherry-picked Compounds; as to activity (protection from FP59): 0% is about no effect
# Conditions: FP59 anthrax toxin cytotoxicity counterscreen, cells; series mostly up to 115 µM; activity (protection from FP59): at the top concentration
# Potency is read from the fitted curve at half-maximal effect.
Structure (SMILES),activity (protection from FP59),Potency
Cn1c(C2CCCCC2)nc2cc(N)ccc21,-1.49% (inactive),
COc1ccc(CC(=O)OCC(=O)NNC(=O)c2ccccc2)cc1,-1.53% (inactive),
Cc1nc(NC(=O)COC(=O)CCc2ccccc2)c(Cl)cc1Cl,-0.548% (inactive),
Cc1nn2c(=O)cc(CSc3nc4ccccc4[nH]3)nc2s1,-1.07% (inactive),
CS(=O)(=O)N1CCC(C(=O)Nc2ccccc2)CC1,-1.14% (inactive),
CCCN1CCN(C(=O)CCCn2c(C)c3cnn(-c4ccccc4)c(=O)c3c2C)CC1,-1.38% (inactive),
CC(C)c1ccc(SCc2noc(C(=O)NCC3CCCO3)c2C(=O)O)cc1 (stereo not given),-1.37% (inactive),
CC(=O)N1CCN(C(=O)CSc2cc(C)c(Br)cc2C)CC1,-1.27% (inactive),
COc1cccc2c1Oc1ncccc1N(C(=O)CCC(=O)NCc1ccc(C)cc1)C2,-1.2% (inactive),
COc1cc(CN2CCN(S(=O)(=O)c3ccccc3)CC2)cc(OC)c1OC,-1.15% (inactive),
O=c1ccc(S(=O)(=O)N2CCCC2)c[nH]1,-1.23% (inactive),
CCn1c(CNc2ccc(F)cc2)nnc1SCC(=O)Nc1ccccc1OC,-1.42% (inactive),
CN(C)C(=O)NC(NC(=S)Nc1ccccc1)C(Cl)(Cl)Cl (stereo not given),-0.348% (inactive),
CC1CS(=O)(=O)CCN1N=Cc1ccc([N+](=O)[O-])o1 (stereo not given),2.87% (inactive),
Cc1cc(NC(=O)COc2cccc([N+](=O)[O-])c2)no1,-1.44% (inactive),
c1ccc(C2[C@H]3CN(Cc4cccnc4)[C@H](c4ccccc4)C34CC2(c2ccccc2)C4)cc1 (stereo not given in full),11.2% (inactive),
C=CC1=C(C(=O)O)N2C(=O)[C@@H](NC(=O)/C(=N\O)c3csc(N)n3)[C@H]2SC1 (stereo in doubt),-1.16% (inactive),
CCCn1nnc(NC(=S)NC(=O)c2ccccc2OC)n1,-1.42% (inactive),
NC(=O)CC(NC(=O)Cc1cccc2ccccc12)c1ccc(N2CCC(Cc3ccccc3)CC2)c([N+](=O)[O-])c1 (stereo not given),-1.17% (inactive),
CS(=O)(=O)Nc1cccc(C2=NN(S(=O)(=O)c3ccccc3)C(c3ccco3)C2)c1 (stereo not given),-1.08% (inactive),

Structure (SMILES),activity (protection from FP59),Potency
COc1cc(C(=O)N/N=C(\Cc2ncc[nH]2)c2ccccc2)cc(OC)c1OC,-0.278% (inactive),
CCOc1ccccc1C(=O)NC1CCN(CC(=O)Nc2cc(OC)ccc2OC)CC1,-0.0735% (inactive),
COc1ccc(C2=Nc3ccccc3C2(O)CCN2C(=O)c3ccccc3C2=O)cc1 (stereo not given),-1.54% (inactive),
O=C(N/N=C/c1cccs1)c1ccco1,-1.33% (inactive),
C=CC(=O)N1C/C(=C/c2ccccc2)C(=O)/C(=C\c2ccccc2)C1,,13.1 µM (active)
O=C(CSc1nnnn1-c1cccc(F)c1)Nc1nc2ccccc2s1,-1.19% (inactive),
CC1C2=C(CC(C)(C)CC2=O)NC2=C1C(=O)CC(C)(C)C2,-1.24% (inactive),
CCN(C1CCS(=O)(=O)C1)S(=O)(=O)c1ccc2ccccc2c1 (stereo not given),-1.5% (inactive),
Cc1ccc(NC(=S)N2CCN(Cc3ccc4c(c3)OCO4)CC2)c(C)c1,-1.41% (inactive),
NC(=O)C1CCN(C(=O)c2cccc3ccccc23)CC1,-1.24% (inactive),
CCOC(=O)N1CCN(c2c(NCCCN3CCCCCC3)c(=O)c2=O)CC1,-1.45% (inactive),
Cc1ccc(-c2cc(C(=O)NCC3CCCO3)no2)cc1 (stereo not given),-1.57% (inactive),
CC[C@]1(C(=O)OC)[C@H]2C(=O)N(C)C(=O)[C@H]2[C@H]2CN(C)C(=NC3CCCCC3)N21,0.0361% (inactive),
CCOc1cc(C(=O)OCC(=O)c2cc(C)n(CC3CCCO3)c2C)ccc1OCC(=O)N1CCOCC1 (stereo not given),-1.32% (inactive),
NC(=O)c1cc2ccncc2c2ccccc12,0.728% (inactive),
O=C(Nc1ccc(NC(=O)c2ccco2)c(Cl)c1)c1ccccc1,-1.41% (inactive),
CC(C)CNC(=O)COC(=O)CCC(=O)c1cccs1,-1.36% (inactive),
CC(OC(=O)c1cccc(-n2cnnn2)c1)C(=O)Nc1ccc(F)c(F)c1F (stereo not given),-1.35% (inactive),
O=C(COC(=O)c1cc([N+](=O)[O-])ccc1NCCO)NCc1cccs1,-1.43% (inactive),
Cc1cccc(C(=O)NCC(=O)OCC(=O)NC2CCCCCCC2)c1,-1.42% (inactive),

# — PubChem BioAssay AID720517 (National Center for Advancing Translational Sciences (NCATS), 2013)
